Compounds with a hit are over-represented: about 0.18% of the library has one in this group of screens.
PTAP TSG101 blk: blocks PTAP/TSG101 interaction to inhibit HIV-1 budding; Q99816; Fluorescence polarization, FITC-PTAP peptide / Tsg101 binding; Potency, µM (doses to about 115 µM), for the others: at the highest dose activity change, negative = inhibition, usual class: inhibitors; 340,000 tested, under 10 active; active means well fitted inhibition curve with a large enough effect in the main read-out, with a control signal flat, not every such curve was filed as active; inconclusive means small, poorly fitted or top-dose-only effect, or effect the other way, or a change in a side signal; inactive means no such curve, though single readings can be large or run the other way; further: potency means the concentration at half of the fitted maximal effect; % of control where 0% means no effect
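FP read-out: FITC-PTAP peptide, 50 nM final, binding Tsg101 binding domain, 10 uM final; 20 min, r.t.; 10 mM HEPES pH 7.5, 0.15 M NaCl, 0.01% Tween 20, 3 mM EDTA, 0.1 mM TCEP.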
mIDH1 inhibitor: human IDH1 R132H inhibition | IDH1-R132H enzyme, NADPH consumption, diaphorase/resazurin fluorescence | AID 602179 | actives 0.093% (n = 390,000) | Potency, µM (doses to about 76.6 µM), without a hit: at the top dose activity change, negative = inhibition, hits mostly inhibitors | O75874; further: potency means the concentration at half of the fitted maximal effect; on the % scale 0 is the no-effect control and ±100 the full control effect; nearly all actives have a fitted effect of over 65% in size
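IDH1-R132H (0.5 ug/mL dispensed) in pH 7.5 Tris buffer was preincubated 30 min with compound, then given a substrate mix of 0.016 mM NADPH and 2 mM alpha-KG for 80 min at room temperature; remaining NADPH was read by diaphorase/resazurin fluorescence.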
Apoferritin bind: binds horse apoferritin like a general anesthetic. P02791. Potency, µM (top dose mostly 77.5 µM), for the others: at the top dose activity change, negative = displacement, most hits filed as inhibitors. apoferritin/1-aminoanthracene competitive binding, fluorescence. actives 0.074% (n = 350,000); further: potency means the concentration at half of the fitted maximal effect; on the % scale 0 is the no-effect control and ±100 the full control effect; nearly all actives have a fitted effect of over 20% in size
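Apoferritin-based anesthetic binding model; compound displacement of fluorescent 1-AMA measured as endpoint fluorescence after 10 minutes at room temperature, scaled to free-ligand and complex controls.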
ERG Ets-DNA blk: inhibitors of human ERG Ets domain-DNA interaction; P11308; fluorescence polarization, His-ERG Ets domain / labelled DNA; Potency, µM (doses to about 76.9 µM), inactives show at the top dose FP activity, negative = inhibition, hits mostly inhibitors; actives 0.028% (n = 370,000); AID 624246; active means well fitted inhibition curve with a large enough effect in the polarisation, with a control signal flat; inconclusive means small, poorly fitted or top-dose-only effect, or effect the other way, or a change in a side signal; inactive means no such curve, though single readings can be large or run the other way; the % refers to the polarisation;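 further: polarization taken with two DNA probes labelled with fluorescein and Texas red; potency means the concentration at half of the fitted maximal effect; % of control where 0% means no effect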
Target sequence (P11308 whole entry, looked up, the tested form may be a part): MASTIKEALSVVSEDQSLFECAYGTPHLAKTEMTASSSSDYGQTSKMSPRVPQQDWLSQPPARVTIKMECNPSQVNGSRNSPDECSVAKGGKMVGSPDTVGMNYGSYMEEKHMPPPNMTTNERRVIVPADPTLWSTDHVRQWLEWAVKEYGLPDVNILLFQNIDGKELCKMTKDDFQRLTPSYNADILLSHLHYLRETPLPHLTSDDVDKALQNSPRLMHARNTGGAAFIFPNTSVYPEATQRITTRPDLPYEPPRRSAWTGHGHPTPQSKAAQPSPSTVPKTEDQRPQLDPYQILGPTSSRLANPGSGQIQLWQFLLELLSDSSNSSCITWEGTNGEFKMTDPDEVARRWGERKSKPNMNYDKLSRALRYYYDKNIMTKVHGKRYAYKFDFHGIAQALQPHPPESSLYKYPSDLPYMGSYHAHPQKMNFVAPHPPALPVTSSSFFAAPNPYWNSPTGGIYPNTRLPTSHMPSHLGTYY
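His-tagged ERG Ets domain (1 uM in the protein solution; 300mM KCl, 50mM Tris-HCl, 1mM EDTA, 1mM DTT, pH 7.5) received compound, then a probe mix of 5 nM fluorescein-DNA and 100nM Texas-615-DNA. Fluorescence polarization was read for both dyes.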
Resorufin autofl: counter-screen for mutant IDH1 inhibitors: fluorescence interference; shares compounds with mIDH1 inhibitor; Resorufin detection reagent fluorescence interference, cell-free; inhibition of signal, % at 51.2 µM; 750 tested, under 10 active; AID 623980;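 further: 0% = wells with normal resorufin and full inhibition = wells lacking resorufin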
WT IDH1 inh: wild-type IDH1 (human) inhibition counterscreen; shares compounds with mIDH1 inhibitor; WT IDH1 enzyme, NADPH diaphorase/resazurin fluorescence; Potency, µM (highest dose often 115 µM), without a hit: at the top dose activity change, negative = inhibition, usual class: inhibitors; actives 9% (n = 750); AID 623995;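 further: potency means the concentration at half of the fitted maximal effect; 0% = full WT IDH1 enzyme control and full inhibition = no enzyme wells; nearly all actives have a fitted effect of over 55% in size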
IDH1 R132H conf: confirmation of human mutant IDH1 inhibitors; shares compounds with mIDH1 inhibitor; IDH1 R132H enzyme, NADPH diaphorase/resazurin fluorescence; Potency, µM (titrated, usually from 76.6 µM), without a hit: top-dose activity change, negative = inhibition, hits mostly inhibitors; actives 83% (n = 750); further: potency means the concentration at half of the fitted maximal effect; nearly all actives have a fitted effect of over 50% in size
The depositor's hits bear a star; ? = inconclusive; . = not tested or not shown. Unless noted, the call rests on the fitted dose curve; in most records, active means well fitted curve in the direction sought with a large enough effect; inconclusive means small, poorly fitted or top-dose-only effect, or another doubt; inactive means no such curve, though single readings can be large; an effect the other way counts as inactive or inconclusive.

SMILES | PTAP TSG101 blk | mIDH1 inhibitor | Apoferritin bind | ERG Ets-DNA blk | Resorufin autofl | WT IDH1 inh | IDH1 R132H conf
CCOc1ccccc1Oc1coc2cc(OC(=O)N(C)C)ccc2c1=O | -3% | 2% | -4% | -16% | . | . | .
C=C1C(=O)O[C@@H]2C[C@@H](C)[C@@H]3C=CC(=O)[C@@]3(C)[C@@H](OC(=O)CC(=O)O[C@H]3[C@@H]4C(=C)C(=O)O[C@@H]4C[C@@H](C)[C@@H]4C=CC(=O)[C@]43C)[C@H]12 | -6% | ? | -9% | 3% | 9 | -10% | ?
Clc1ccc(COC(Cn2ccnc2)c2ccc(Cl)cc2Cl)cc1 (stereo not given) | 2% | ? | -8% | -11% | . | . | .
Cc1ccc(-c2cc(-c3ccc(C)cc3)[n+](-c3ccc(C(=O)O)cc3)c(-c3ccc(C)cc3)c2)cc1 | 3% | 5% | . | 4% | . | . | .
CCC(=NCc1ccco1)c1c(O)n(-c2ccccc2C)c(=O)[nH]c1=O | -5% | 0% | 1% | -8% | . | . | .
CN1C(=O)/C(=C\c2ccc(N3CCCCCC3)cc2)C(=O)NC1=S | 1% | 46µM* | -14% | 26% | -12 | -4% | 22µM*
C[n+]1c2ccccc2nc2ccc(NCCO)cc21 | -10% | 18% | -16% | 7.9µM* | . | . | .
CCOc1ccc(C2CC(c3c(O)n(C)c(=O)n(C)c3=O)=NN2)cc1 (stereo not given) | -3% | 20% | -7% | 0% | . | . | .
O=C(CNC(=O)c1ccc(Cl)cc1)OCC(=O)c1ccc2c(c1)OCCO2 | -2% | -1% | 10µM* | -6% | . | . | .
CCOc1ccc(C2c3c(-c4ccccc4O)n[nH]c3C(=O)N2Cc2ccncc2)cc1 (stereo not given) | . | ? | -21% | -5% | -5 | 1% | 40µM*
O=C(CN1CCCC1)Nc1ccc(Cl)cc1C(=O)c1ccccc1 | 1% | 1% | -4% | 13µM* | . | . | .
CCN(CC)CCCN=C(C)c1c(O)n(C2CCCCC2)c(=O)[nH]c1=O | . | 1% | -20% | -2% | . | . | .
Cn1c(=O)c2c(-c3ccccc3)n3c(c2n(C)c1=O)C(c1cc(Cl)ccc1O)Nc1ccccc1-3 (stereo not given) | . | 40µM* | 0% | -2% | -4 | 5% | 14µM*
CCCCN1C(=O)/C(=C/c2ccc(N3CCCCCC3)cc2)C(=O)NC1=S | . | . | 9% | . | . | . | .
O=C1NC(=O)C(=Cc2ccc(-c3ccc(Cl)cc3)o2)C(=O)N1 | -2% | ? | -20% | 15% | 3 | 2% | 40µM*
CCCCOc1ccc(CC2C(=O)N(C)C(=O)N(C)C2=O)cc1 | -5% | ? | -11% | -2% | -1 | 114% | 45µM*
O=C(COC(=O)Cc1ccccc1)Nc1cc(S(=O)(=O)N2CCCCC2)ccc1Cl | 3% | -2% | . | -3% | . | . | .
CCOc1ccccc1Oc1coc2cc(OC(=O)c3ccco3)ccc2c1=O | -12% | ? | -5% | -3% | -9 | 1% | 28µM*
CNC(C)Cc1ccccc1 (stereo not given) | 0% | -4% | . | -8% | . | . | .
Cc1cc(OCC(=O)NCC(O)c2ccccc2)c2c3c(c(=O)oc2c1)CCC3 (stereo not given) | -9% | 9% | -8% | -4% | . | . | .

Bioassay records from PubChem BioAssay.
